697 NFkB inh: inhibitors of PMA/ionomycin-induced NF-kB reporter, 697 cells, primary screen, B-cell NF-kB inhibitor project, cell-based, luminescence, uHTS. inhibition, % at 4 µM. hit rate 0.33% among 330,000. AID 435022, 2010. 697 B-cell NF-kB luciferase reporter, 16 h; in the data active = inhibition above about 35%
Beta apoptosis: inhibitors of cytokine-induced beta cell apoptosis, primary screen, luminescence; INS-1E cytokine-induced death, ATP luminescence, 48 h; percent of positive-control rescue, neutral wells zero; protection from apoptosis, % (no concentration beside the values); hit rate 0.8% among 300,000;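 active = Every replicate reaches about 75%, or at least half do and their mean reaches it too, limit read from the data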;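 note: higher means more ATP so stronger rescue from cytokine killing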
Jurkat NFkB inh: inhibitors of induced NF-kB luciferase reporter, primary screen, TCR NF-kB activation inhibitor project, cell-based, luminescence, uHTS | Jurkat, PMA/ionomycin-induced NF-kB luciferase reporter | inhibition, % at 4 µM | hit rate 0.53% among 330,000 | AID 435003, 2010; in the data active = inhibition above about 50%
Gli-Sufu antag: Gli-Sufu pathway antagonists, primary screen, luciferase luminescence, Sufu-KO-LIGHT cells, uHTS | inhibition, % at 5 µM | hit rate 0.74% among 340,000 | Sufu-KO-LIGHT fibroblasts, Gli luciferase reporter luminescence;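 active = inhibition above about 55%, limit read from the data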
697 NFkB conf: PMA/ionomycin-induced NF-kB reporter inhibitors, 697 retest, confirmation, B-cell NF-kB inhibitor project, cell-based, luminescence, single concentration; hit rate 35% among 2,000; AID 449746, 2010; 697 B-cell NF-kB luciferase, 16 h; shares compounds with 697 NFkB inh; inhibition, % at 4 µM; in the data active = inhibition mostly above about 28%, no sharp cut-off; inactive = mostly below about 22%
A number is an active result; n = inactive; x = no result given. Hits are enriched below; roughly 1.8% of the tested compounds scored in any of these assays.

SMILES | 697 NFkB inh | Beta apoptosis | Jurkat NFkB inh | Gli-Sufu antag | 697 NFkB conf
COC(=O)c1ccccc1NC(=S)NC(=O)c1ccc2c(c1)OCO2 | 46 | n | n | n | n
COc1cccc(NC(=O)c2c(F)cccc2F)c1 | 39 | n | n | n | n
CCOc1ccc(-c2cc(CCCC(=O)NCc3ccco3)no2)cc1 | 57 | n | n | n | 46
CC(=O)Nc1ccc2c(c1)Cc1c-2cc(Br)c(N)c1Br | x | x | x | n | x
COc1cccc(/C=N/Nc2cc(Cl)nc(C)n2)c1O | n | n | n | n | x
N#Cc1cc2ccccc2nc1N | n | n | n | n | x
COc1ccc(N2CCC(CNC(=S)Nc3cc(C)ccc3C)C2)cc1 (stereo not drawn) | n | n | n | n | x
CCCC(NC(=O)CCc1c(C)c2cc3c(-c4ccccc4)coc3cc2oc1=O)C(=O)O (stereo not drawn) | n | n | n | n | x
COc1ccc(-c2cc(C(=O)N/N=C/c3sccc3C)c3ccccc3n2)c(OC)c1 | n | n | n | n | n
C=CCN(C(=O)Cc1cccs1)c1nc(-c2ccc(S(C)(=O)=O)cc2)cs1 | n | n | n | n | x
Cc1ccnc(NS(=O)(=O)c2cc([N+](=O)[O-])ccc2C)c1 | 36.5 | n | n | n | n
COc1ccc(N2CCN(CCCn3c(=S)[nH]c4ccccc4c3=O)CC2)cc1 | n | n | n | n | n
O=C(NCC1(c2ccccc2)CCCC1)c1ccc(Br)o1 | n | n | n | x | x
Fc1ccccc1-c1nc(-c2ccccc2)no1 | n | n | n | n | n
CN(CC(=O)Nc1ccc(Cl)c(C(F)(F)F)c1)C(=O)CCCc1nc2ccccc2c(=O)[nH]1 | n | n | n | n | x
Cn1c(=O)cc(OCCCC(=O)N2CCCCC2)c2ccccc21 | 38.5 | n | n | n | 42.0
Cc1cc(OCC(=O)NC2CC2)c2c(C)c(C)c(=O)oc2c1 | 36 | n | n | n | 29
COc1ccc(/C=C2\SC(=S)N(CCC(=O)Nc3cccc(O)c3)C2=O)cc1OC | 37 | n | n | n | n
COc1ccc(-c2cc(C(=O)OCC(=O)Nc3cc(C)on3)c3ccccc3n2)cc1OC | n | n | n | n | x
O=c1cc(-c2ccc(O)c(O)c2)oc2ccc3ccccc3c12 | n | x | n | n | n
CCC(C)c1ccc(-c2cc(C(=O)OCC(=O)Nc3cc(C)on3)c3ccccc3n2)cc1 (stereo not drawn) | n | n | n | n | n
O=C(c1ccco1)N1CCN(c2ncnc3c2[nH]c2ccccc23)CC1 | 36 | x | n | x | n
COc1cc(N2Cc3ccccc3C2)ccc1C=O | n | n | n | n | n
CCOc1ccc(NC(=O)CN(C)C(=O)c2ccc(N3CCCCCC3)c([N+](=O)[O-])c2)cc1OCC | 42 | n | n | n | n
Cc1[nH]n(-c2ccccc2)c(=O)c1N=Nc1ccc2c(c1)OCO2 | n | n | n | n | x
SMILES | 697 NFkB inh | Beta apoptosis | Jurkat NFkB inh | Gli-Sufu antag | 697 NFkB conf
COC(=O)c1[nH]c2ccc(C)cc2c1NC(=O)Nc1ccccc1OC | 36 | n | n | n | 26
O=C(CCSCCC(=O)NN=Cc1ccccc1O)NN=Cc1ccccc1O | x | x | x | n | x
Cc1nnc(SCC(=O)N2CCCC2)n1-c1ccc(F)cc1 | n | n | n | n | x
Cc1ccc(-n2ncc3c(NCc4cccnc4)ncnc32)cc1C | n | n | n | n | n
Cc1cc(C(=O)Cn2nnc3ccccc3c2=O)c(C)n1Cc1cccs1 | n | n | n | n | n
O=C1c2ccc([N+](=O)[O-])cc2C(=O)N1c1ccc([N+](=O)[O-])cn1 | n | n | n | n | x
Cn1c(CNc2ccc(F)cc2)nnc1SCC(=O)NNC(=O)Cc1ccccc1 | n | n | n | n | x
Cc1cc(Oc2ccc3ccccc3c2)nc(SCC(=O)c2ccccc2)n1 | n | n | n | n | x
O=C(/C=C/Nc1ccccc1F)c1cccs1 | n | n | n | n | n
CN(C)c1ccc(Nc2nc(N)c([N+](=O)[O-])c(N3CCOCC3)n2)cc1 | n | n | n | n | x
Fc1ccccc1-c1nc(-c2ccncc2)no1 | n | n | n | n | x
Cn1c(=O)[nH]c(=O)c2c1nc(N1CCOCC1)n2CCSc1nnnn1-c1ccccc1 | 38 | n | n | n | n
COc1ccccc1N(Cc1ccccc1)S(=O)(=O)c1cccc(C(=O)NC2CC(C)(C)NC(C)(C)C2)c1 | n | n | n | n | x
CC1=CC(C)(C)Nc2ccc(OC(=O)c3cccnc3)cc21 | 66 | n | n | n | 62
O=C(Oc1ccc(N2C(=O)CCC2=O)cc1)c1ccccc1Cl | n | n | n | n | x
NS(=O)(=O)c1cc(C(=O)O)cc(N2CCCC2)c1Oc1ccccc1 | n | x | n | n | x
Cc1ccc(S(=O)(=O)Nc2ccc3c(c2)n(C)c(=O)n3C)cc1 | 47 | n | n | n | 29
CC(NC(=O)C1CCN(C(=O)[C@@H]2Cc3ccccc3CN2)CC1)c1ccccc1 (stereo partly drawn) | n | n | n | n | x
O=C(Nc1c(F)cc(F)cc1Br)c1cc(-c2ccccc2)on1 | n | n | n | n | x
O=C1NC[C@H](c2ccccc2)OC(=O)[C@@H](Cc2ccc(F)cc2)C/C=C\C[C@H]1CC(=O)N(CCO)Cc1ccccc1 | 40 | n | n | n | 24
CCC(NC(=O)CCc1c(C)c2cc3c4c(oc3cc2oc1=O)CCCC4)C(=O)O (stereo not drawn) | 49 | n | n | n | n
Cc1ccccc1OCC(O)CN1CCN(c2ccc(Cl)cc2)CC1 (stereo not drawn) | n | n | n | n | x
COc1ccc(/C=C2\SC(=S)N(CCC(=O)Nc3ccc(C(=O)O)cc3)C2=O)cc1OC | 35 | n | n | n | 31
Cc1ccc(C(=O)c2cc3ccccc3o2)cc1[N+](=O)[O-] | n | n | n | n | x
CCOc1ccc(C2C(C#N)=C(C)NC3=C2C(=O)c2ccccc23)cc1 (stereo not drawn) | n | n | n | n | x
SMILES | 697 NFkB inh | Beta apoptosis | Jurkat NFkB inh | Gli-Sufu antag | 697 NFkB conf
CCOc1ccc(/C=C2\SC(=S)N(CCC(=O)Nc3cccc(C(=O)O)c3)C2=O)cc1 | 68 | n | n | n | 68
COc1cccc(/C=C2\SC(=S)N(CCC(=O)Nc3ccc(O)cc3)C2=O)c1 | n | x | n | n | x
COc1ccc(C(=O)Nc2nc3ccccc3s2)cc1 | n | x | n | n | n
COc1ccc(-c2cccc(-c3cc(=O)oc4cc(OC)cc(OC)c34)c2)cc1 | n | x | x | n | n
CC(=O)Cn1ncc(Br)c(Br)c1=O | x | x | x | n | x
COc1nc(-c2ccccc2)ccc1-c1noc(COc2ccccc2)n1 | n | x | n | n | x

Source: PubChem (several laboratories)
